# Tests used:
# Assay in all cases: PBM binding z-score (relative to random genomic background probes); higher = stronger binding; sequences stand for … in GC…GCGATTGACAGCGTAGAATGAAGG
# [1] = test system: FXR:RXRa (NR concentration 270 nM, RXRa partner concentration 90 nM)
# How it was run: (§1)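 Probes were double-stranded and carried 34-nt variable regions with direct-repeat seeds, single-nucleotide variants, half-site ablations and random human genomic background sequences, printed on custom Agilent 4×180K protein-binding microarrays. Arrays were incubated 1 h with ligand-free nuclear receptor dimers in PBS pH 7.4, 2% milk, 0.02% Triton X-100, 1 mM DTT, 0.2 mg/mL BSA and 0.4 mg/ml salmon testes DNA. Antibodies against each partner (one per run) detected binding, and scanned fluorescence was regression-normalized. Binding z-scores use the random background probes as reference.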
# [2] = test system: LXRa:RXRa (NR concentration 270 nM, RXRa partner concentration 90 nM)
# How it was run: as §1
# [3] = test system: LXRa homodimer (NR concentration 270 nM)
# How it was run: as §1
# [4] = test system: LXRb:RXRa (NR concentration 270 nM, RXRa partner concentration 90 nM)
# How it was run: as §1
# [5] = test system: LXRb homodimer (NR concentration 270 nM)
# How it was run: as §1
# [6] = test system: PPARa:RXRa (NR concentration 270 nM, RXRa partner concentration 90 nM)
# How it was run: as §1
# [7] = test system: PPARg:RXRa (NR concentration 180 nM, RXRa partner concentration 90 nM)
# How it was run: as §1
# [8] = test system: PPARg:RXRa 270nM:90nM, anti-RXR (NR concentration 270 nM, RXRa partner concentration 90 nM)
# How it was run: as §1
# [9] = test system: PPARg:RXRa 30nM:10nM, anti-RXR (NR concentration 30 nM, RXRa partner concentration 10 nM)
# How it was run: as §1
# [10] = test system: PPARg:RXRa 90nM:30nM, anti-RXR (NR concentration 90 nM, RXRa partner concentration 30 nM)
# How it was run: as §1
# [11] = test system: PPARg:RXRa DBDmut IVT, anti-RXR (DBD mutation: RXRa K156A/R161A, NR concentration 270 nM, RXRa partner concentration 90 nM)
# How it was run: as §1
# [12] = test system: PPARg:RXRa IVT, anti-PPARg (NR concentration 270 nM, RXRa partner concentration 90 nM)
# How it was run: as §1
# [13] = test system: PPARg DBDmut:RXRa IVT, anti-PPARg (DBD mutation: PPARg1 K132A/R137A, NR concentration 270 nM, RXRa partner concentration 90 nM)
# How it was run: as §1
# [14] = test system: PPARg DBDmut IVT, anti-PPARg (DBD mutation: PPARg1 K132A/R137A, NR concentration 270 nM)
# How it was run: as §1
# [15] = test system: PPARg homodimer (NR concentration 180 nM)
# How it was run: as §1
# [16] = test system: PXR:RXRa (NR concentration 270 nM, RXRa partner concentration 90 nM)
# How it was run: as §1
# [17] = test system: PXR homodimer (NR concentration 270 nM)
# How it was run: as §1
# [18] = test system: RARa:RXR (NR concentration 270 nM, RXRa partner concentration 90 nM)
# How it was run: as §1
# [19] = test system: RARa homodimer (NR concentration 270 nM)
# How it was run: as §1
# [20] = test system: RARb:RXRa (NR concentration 270 nM, RXRa partner concentration 90 nM)
# How it was run: as §1
Sequence,PBM binding z-score [1],PBM binding z-score [2],PBM binding z-score [3],PBM binding z-score [4],PBM binding z-score [5],PBM binding z-score [6],PBM binding z-score [7],PBM binding z-score [8],PBM binding z-score [9],PBM binding z-score [10],PBM binding z-score [11],PBM binding z-score [12],PBM binding z-score [13],PBM binding z-score [14],PBM binding z-score [15],PBM binding z-score [16],PBM binding z-score [17],PBM binding z-score [18],PBM binding z-score [19],PBM binding z-score [20]
GCTGCTCGGTCAGGTTGGTCAGCTAACGGGTACG,-0.343,-0.331,-0.448,-0.697,-0.583,-0.536,-0.75,-0.709,-0.71,-1.1,-0.244,-0.303,-1.15,-1.51,-0.397,-0.721,-0.841,-0.696,-0.978,1.94
CGTCGAAGGTCATAGGAGGTCAGTGAAGACAGAT,7.63,7.68,5.14,6.27,0.859,5.98,5.54,6.05,3.04,4.92,3.11,4.45,-0.37,-0.169,4.08,6.79,3.47,5.95,2.11,5.41
GCTCGGAGGACTAGGTCAGAGCTTTGTCCGTAGA,-0.693,-0.505,-1.09,-0.622,-1.5,0.919,0.339,1.04,-1.04,0.269,2.42,2.73,-1.06,-1.65,-0.329,-0.496,-0.984,-0.285,-1.53,1.27
CCTTACGCGTCAAGGTTATAGCACGGGTGGTACG,0.452,0.749,0.096,0.771,0.153,1.14,0.691,-0.0885,-0.308,0.0411,0.185,-0.0236,-0.542,-0.798,0.726,0.65,0.0877,1.02,0.124,0.97
TCGAGTAGGTTAGTCGGGGCATTCGGCCAACATA,-0.18,-0.185,-0.523,0.162,-0.854,0.505,-0.197,0.72,0.731,0.597,1.74,2.04,-1.62,-1.17,0.0341,0.113,0.177,0.065,-0.901,0.58
CGTCAAAGTTCAACTACGGTAACGTAAAGCACGC,6.73,6.61,4.35,4.24,2.11,5.17,4.85,5.54,2.32,4.26,0.132,1.78,0.517,0.931,3.69,5.14,3.79,4.38,2.22,5.2
ATCGAAAGGTCGTGAGGTGAGTATTCAGAAAGGC,5.34,4.08,-0.0279,3.34,0.35,5.12,4.06,4.24,1.5,2.96,0.173,2.36,0.908,0.365,1.83,3.37,0.136,4.62,0.587,4.08
GCAGACAGGTGAAACGCAGATAACTCAGGGTGGC,-0.337,-0.00809,-0.429,-0.285,-0.813,0.654,1.04,-0.0865,-0.367,-0.137,1.09,0.225,0.243,-0.959,0.214,-0.239,-0.278,-0.0859,-0.365,0.56
TCATAAAGGTAATACAGGTGAAAGTCGGCATCTA,1.53,2.4,0.378,1.49,0.311,2.48,1.23,3,4.29,3.61,3.29,2.39,0.311,0.578,1.44,1.05,0.48,1.52,0.815,1.43
CCTACTGGGCCACGAAAGGTCATTAATTCAGTGA,3.16,4.95,4.76,4.24,0.358,4.48,4.47,4.57,1.99,3.83,5.58,5.87,1.7,0.266,3.46,5.12,1.71,5.32,1.1,3.79
GGATATAGGTAATACAAGGTGAAAGTCCGATTGT,1.08,2.72,0.722,1.12,0.202,2.58,2.63,2.51,0.801,1.87,5.48,5.34,1.29,1.44,1.17,1.02,0.527,2.01,1.8,0.806
GCTATTAGTTGCAAGGGCAACCGAATGATTCTCG,0.225,0.26,-0.0244,0.193,0.0622,0.193,0.483,0.912,0.0952,0.546,0.729,0.0802,-0.249,-0.171,0.499,0.243,0.11,-0.00266,-0.474,1.37
CGTACTGGGCCACGAAAGGTCATTGATTCAGTGA,4.13,4.99,5.16,4.46,0.336,4.75,4.87,4.93,2.22,4.16,5.64,5.82,1.54,0.503,4.05,5.71,2.11,5.78,1.22,4.17
CTCGAAAGGTCGTGTTCAGGTGAGTATACCAAAC,4.67,3.64,0.232,3.31,0.113,4.76,2.42,3.38,0.878,2.07,0.51,1.95,0.275,1.56,1.51,3.14,0.411,3.85,0.304,3.78
TAGCTTAGGTCATTCAGGGGCCAGTATAGAAAGC,4.82,4.33,0.984,3.31,1.67,3.69,1.38,2,0.369,1.11,1.24,1.84,0.465,1.33,2.5,2.96,0.636,4.06,0.433,3.88
CCTCGGAAGACAGAAGGTCAGAGCTGTCCGCTTT,0.995,1.6,0.422,1.25,-0.462,1.69,-0.302,0.238,-0.803,-0.38,-0.276,-0.376,-1.12,-1.96,1.82,1.38,-0.0252,1.89,0.512,2.33
CTCGAAAGGTCGTGCGCAGGTGAGTATACCAAAC,5.71,4.35,0.33,3.84,0.153,5.58,3.34,4.47,1.36,2.98,0.325,2.29,0.196,0.413,1.83,3.65,-0.0048,4.48,0.0809,4.19
CCTACTGAGCCACGAAAGGTCATTGATTCAGTGA,3.68,5.05,5.31,4.22,1.09,4.21,1.27,2.77,0.973,1.93,0.983,1.29,-0.156,0.271,3.9,5.33,2.61,5.69,3.37,3.95
CCTGCTAGGTCAATGGTCACCTAAAGCAGCTCGC,3.09,2.46,0.104,1.86,-0.189,3.68,5.66,5.88,3.3,5.26,3.93,4.42,0.106,-0.848,1.21,1.24,-0.353,2.13,-0.122,3.96
ATCTCTGGGTAAAGATAGTTCAGTGAATGCAAAT,-0.122,3.7,0.422,0.738,0.449,0.473,0.419,0.54,0.327,0.434,1.83,1.65,1.05,1.76,0.681,1.17,0.829,0.549,1.1,0.828
CCGAGTAGGATATGGGGCATTCAGGCAACGGTGA,-0.328,-0.279,-0.104,-0.307,-0.496,1.11,1.26,2.01,0.579,1.45,2.05,2.81,-0.179,-0.813,0.55,-0.236,-0.112,-0.0398,0.174,-0.0937
CGTCCAAGGTCAGAGAGGCCAGTGAATGCCGAGT,4.34,2.95,0.144,2.18,-0.662,3.93,2.04,2.45,-0.0839,1.33,2.19,2.04,-0.142,-0.792,1.17,2.83,2.62,2.56,-0.0378,4.62
CCTTACGGGTCAAGGCTATAGCACGGGTGGTACG,5.49,3.26,-0.261,2.59,-0.119,4.88,3.91,4.41,1.45,2.99,1.68,3.1,-0.373,-0.381,1.08,2.58,-0.208,3.68,0.855,3.98
GATACAGGGTCAGCTATAGGCCAGAGTATGGAAA,4.11,2.57,-0.223,2.13,-0.306,4.24,3.43,3.17,0.857,2.08,1.05,2.31,0.261,0.123,1.68,2.14,-0.0446,3.35,0.261,4.02
CGTCCCAGGTCAGCAGGTCAGTGAAAGCGACGTG,3.56,2.34,0.419,1.95,-0.0332,3.49,2.6,2.88,0.0912,1.51,1.69,2.71,-0.717,-0.861,1.2,2.16,-0.206,3.19,0.0121,4.12
AGTCAAAGTTCAGGACGAGGTAACGCAAAGCACG,3.93,3.88,1.08,2.03,0.0872,3.33,4.31,4.9,1.97,3.87,-0.0629,1.75,0.41,-0.132,1.73,2.72,1.03,2.78,0.826,4.33
TGGCCTAGGTCAGATCGGGCCAGTATACGCTATA,2.31,0.419,-0.777,0.152,-1.29,1.39,0.44,0.442,-0.693,-0.369,-0.485,1.03,-1.16,-1.38,-0.396,0.928,-0.757,0.548,-1.18,2.85
ATATGTAGGTTACATCCGGGTCATTGAGGCTATG,2.34,4.14,1.44,2.74,1.01,4.44,5.78,5.04,2.75,4.39,7.27,7.27,2.02,2.36,1.82,3.65,4.12,3.65,0.615,2.38
AGTCAAAGTTCAGGACTAGGTAACGTAAAGCACG,3.95,3.56,1.18,1.7,0.0894,3.41,4.81,5.05,2.27,4.21,0.593,3.09,0.657,0.484,1.73,2.41,1.04,2.4,1.11,4.13
